Experimental data published in article PMC5540273 (PLoS ONE, 2017).
Read-outs that look alike come from different tables or passages of the source.

Tests used:
Conditions in all cases: n = 1
MEK2 = system: T1, MEK2
T1 construct: gene MAP2K2

MEK3 = system: T2, MEK3
T2 construct: gene MAP2K3

MEK4 = system: T3, MEK4
T3 construct: gene MAP2K4

MEK5 = system: T4, MEK5
T4 construct: gene MAP2K5

MEK6 = system: T5, MEK6
T5 construct: gene MAP2K6

MELK = system: MELK
MERTK = system: MERTK
MET = system: MET
MINK = system: T6, MINK
T6 construct: gene MINK1

MKK7 = system: MKK7
MKNK1 = system: MKNK1
MKNK2 = system: MKNK2
MLCK = system: T7, MLCK
T7 construct: gene MYLK3

MLK1 = system: T8, MLK1
T8 construct: gene MAP3K9

MLK2 = system: MLK2
MLK3 = system: MLK3
MRCKA = system: MRCKA
MRCKB = system: T9, MRCKB
T9 construct: gene CDC42BPB

MST1R = system: MST1R
MST1 = system: T10, MST1
T10 construct: gene STK4

[1] = concentration: 1 μM, replicates: in singlicate
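Note: KINOMEscan kinase panel screen.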

CC(C)(C)c1ccc(C(=O)Nc2cn3cc(-c4cccnc4)ccc3n2)cc1
%Inh (MEK2; [1]): 36% | %Inh (MEK3; [1]): 13% | %Inh (MEK4; [1]): 0% | %Inh (MEK5; [1]): 95.4% | %Inh (MEK6; [1]): 32% | %Inh (MELK; [1]): 33% | %Inh (MERTK; [1]): 26% | %Inh (MET; [1]): 0% | %Inh (MINK; [1]): 52% | %Inh (MKK7; [1]): 0% | %Inh (MKNK1; [1]): 0% | %Inh (MKNK2; [1]): 26% | %Inh (MLCK; [1]): 41% | %Inh (MLK1; [1]): 12% | %Inh (MLK2; [1]): 43% | %Inh (MLK3; [1]): 0% | %Inh (MRCKA; [1]): 9% | %Inh (MRCKB; [1]): 0% | %Inh (MST1R; [1]): 48% | %Inh (MST1; [1]): 33%

C[C@@H]1CCCCN1c1cc(-c2ccc3c(N)n[nH]c3c2)nc(N)n1 [GSK2258759]
%Inh (MEK2; [1]): 0% | %Inh (MEK3; [1]): 0% | %Inh (MEK4; [1]): 8% | %Inh (MEK5; [1]): 7% | %Inh (MEK6; [1]): 14% | %Inh (MELK; [1]): 0% | %Inh (MERTK; [1]): 11% | %Inh (MET; [1]): 0% | %Inh (MINK; [1]): 15% | %Inh (MKK7; [1]): 0% | %Inh (MKNK1; [1]): 0% | %Inh (MKNK2; [1]): 5% | %Inh (MLCK; [1]): 0% | %Inh (MLK1; [1]): 0% | %Inh (MLK2; [1]): 0% | %Inh (MLK3; [1]): 0% | %Inh (MRCKA; [1]): 6% | %Inh (MRCKB; [1]): 0% | %Inh (MST1R; [1]): 28% | %Inh (MST1; [1]): 0%

Cc1ccc(NC(=O)Nc2cc(C(C)(C)C)nn2-c2ccccc2)cc1 [GSK1014915]
%Inh (MEK2; [1]): 0% | %Inh (MEK3; [1]): 0% | %Inh (MEK4; [1]): 12% | %Inh (MEK5; [1]): 2% | %Inh (MEK6; [1]): 0% | %Inh (MELK; [1]): 26% | %Inh (MERTK; [1]): 15% | %Inh (MET; [1]): 0% | %Inh (MINK; [1]): 0% | %Inh (MKK7; [1]): 0% | %Inh (MKNK1; [1]): 28% | %Inh (MKNK2; [1]): 91.9% | %Inh (MLCK; [1]): 2% | %Inh (MLK1; [1]): 0% | %Inh (MLK2; [1]): 0% | %Inh (MLK3; [1]): 12% | %Inh (MRCKA; [1]): 23% | %Inh (MRCKB; [1]): 8% | %Inh (MST1R; [1]): 41% | %Inh (MST1; [1]): 52%

Cc1ccc(NC(=O)Nc2cccc(C(F)(F)F)c2)cc1 [GSK955403]
%Inh (MEK2; 1 µM): 3% | %Inh (MEK3; 1 µM): 15% | %Inh (MEK4; 1 µM): 0% | %Inh (MEK5; 1 µM): 0% | %Inh (MEK6; 1 µM): 26% | %Inh (MELK; 1 µM): 15% | %Inh (MERTK; 1 µM): 29% | %Inh (MET; 1 µM): 0% | %Inh (MINK; 1 µM): 0% | %Inh (MKK7; 1 µM): 0% | %Inh (MKNK1; 1 µM): 0% | %Inh (MKNK2; 1 µM): 30% | %Inh (MLCK; 1 µM): 0% | %Inh (MLK1; 1 µM): 0% | %Inh (MLK2; 1 µM): 13% | %Inh (MLK3; 1 µM): 6% | %Inh (MRCKA; 1 µM): 0% | %Inh (MRCKB; 1 µM): 0% | %Inh (MST1R; 1 µM): 0% | %Inh (MST1; 1 µM): 0%

Cc1cccc(-c2nc(-c3ccc(S(C)(=O)=O)cc3)sc2-c2ccnc(NCCc3ccccc3)c2)c1
%Inh (MEK2; [1]): 7% | %Inh (MEK3; [1]): 0% | %Inh (MEK4; [1]): 25% | %Inh (MEK5; [1]): 0% | %Inh (MEK6; [1]): 8% | %Inh (MELK; [1]): 0% | %Inh (MERTK; [1]): 0% | %Inh (MET; [1]): 0% | %Inh (MINK; [1]): 0% | %Inh (MKK7; [1]): 0% | %Inh (MKNK1; [1]): 3% | %Inh (MKNK2; [1]): 0% | %Inh (MLCK; [1]): 0% | %Inh (MLK1; [1]): 0% | %Inh (MLK2; [1]): 2% | %Inh (MLK3; [1]): 0% | %Inh (MRCKA; [1]): 6% | %Inh (MRCKB; [1]): 0% | %Inh (MST1R; [1]): 28% | %Inh (MST1; [1]): 0%

NC(=O)c1nnc2ccccc2c1N
%Inh (MEK2; [1]): 47% | %Inh (MEK3; [1]): 46% | %Inh (MEK4; [1]): 17% | %Inh (MEK5; [1]): 34% | %Inh (MEK6; [1]): 0% | %Inh (MELK; [1]): 9% | %Inh (MERTK; [1]): 0% | %Inh (MET; [1]): 16% | %Inh (MINK; [1]): 38% | %Inh (MKK7; [1]): 0% | %Inh (MKNK1; [1]): 12% | %Inh (MKNK2; [1]): 0% | %Inh (MLCK; [1]): 0% | %Inh (MLK1; [1]): 84% | %Inh (MLK2; [1]): 0% | %Inh (MLK3; [1]): 0% | %Inh (MRCKA; [1]): 0% | %Inh (MRCKB; [1]): 0% | %Inh (MST1R; [1]): 10% | %Inh (MST1; [1]): 4%

Cc1c(O)cccc1Nc1ccnc2ccc(C(F)(F)F)cc12.Cl [GW466413]
%Inh (MEK2; [1]): 0% | %Inh (MEK3; [1]): 0% | %Inh (MEK4; [1]): 19% | %Inh (MEK5; [1]): 35% | %Inh (MEK6; [1]): 0% | %Inh (MELK; [1]): 11% | %Inh (MERTK; [1]): 0% | %Inh (MET; [1]): 0% | %Inh (MINK; [1]): 2% | %Inh (MKK7; [1]): 0% | %Inh (MKNK1; [1]): 0% | %Inh (MKNK2; [1]): 1% | %Inh (MLCK; [1]): 1% | %Inh (MLK1; [1]): 0% | %Inh (MLK2; [1]): 0% | %Inh (MLK3; [1]): 4% | %Inh (MRCKA; [1]): 0% | %Inh (MRCKB; [1]): 0% | %Inh (MST1R; [1]): 0% | %Inh (MST1; [1]): 0%

CC1=C(C(=O)Nc2cc3cn[nH]c3cc2F)C(c2ccc(C(F)(F)F)cc2)CC(=O)N1 (stereo not drawn) [GSK429286]
%Inh (MEK2; [1]): 0% | %Inh (MEK3; [1]): 23% | %Inh (MEK4; [1]): 15% | %Inh (MEK5; [1]): 8% | %Inh (MEK6; [1]): 0% | %Inh (MELK; [1]): 0% | %Inh (MERTK; [1]): 13% | %Inh (MET; [1]): 0% | %Inh (MINK; [1]): 0% | %Inh (MKK7; [1]): 48% | %Inh (MKNK1; [1]): 0% | %Inh (MKNK2; [1]): 19% | %Inh (MLCK; [1]): 17% | %Inh (MLK1; [1]): 0% | %Inh (MLK2; [1]): 0% | %Inh (MLK3; [1]): 0% | %Inh (MRCKA; [1]): 1% | %Inh (MRCKB; [1]): 23% | %Inh (MST1R; [1]): 36% | %Inh (MST1; [1]): 0%

COc1cccc(-c2cc(-c3c[nH]nc3-c3ccccn3)ccn2)c1 [GW680338]
%Inh (MEK2; [1]): 0% | %Inh (MEK3; [1]): 67% | %Inh (MEK4; [1]): 8% | %Inh (MEK5; [1]): 13% | %Inh (MEK6; [1]): 0% | %Inh (MELK; [1]): 19% | %Inh (MERTK; [1]): 14% | %Inh (MET; [1]): 10% | %Inh (MINK; [1]): 65% | %Inh (MKK7; [1]): 10% | %Inh (MKNK1; [1]): 6% | %Inh (MKNK2; [1]): 0% | %Inh (MLCK; [1]): 8% | %Inh (MLK1; [1]): 0% | %Inh (MLK2; [1]): 43% | %Inh (MLK3; [1]): 9% | %Inh (MRCKA; [1]): 16% | %Inh (MRCKB; [1]): 0% | %Inh (MST1R; [1]): 35% | %Inh (MST1; [1]): 4%
